Our source for the Potency values is PubChem BioAssay (NCATS).

The structures appear in SMILES notation. Results filed as inconclusive are left out. Where a call stands in place of a potency, no number is given. Active and inactive are the calls of the source. Calls follow the shape of the full dose curve.

In the assay the target is Atrial natriuretic peptide receptor 1 (Homo sapiens) (UniProt P16066). The assay can be described thus: Natriuretic polypeptide receptor (hNpr1) antagonism - Pilot CMLD screen (AID 1347052).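 Also: HEK293 cells with hNpr1 stimulated by hNppA peptide at 0.1 nM; cGMP level read as GloSensor luciferase luminescence after agonist stimulation; series mostly up to about 9.2 µM.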
Sequence of Atrial natriuretic peptide receptor 1 (Homo sapiens) (P16066 whole entry, looked up): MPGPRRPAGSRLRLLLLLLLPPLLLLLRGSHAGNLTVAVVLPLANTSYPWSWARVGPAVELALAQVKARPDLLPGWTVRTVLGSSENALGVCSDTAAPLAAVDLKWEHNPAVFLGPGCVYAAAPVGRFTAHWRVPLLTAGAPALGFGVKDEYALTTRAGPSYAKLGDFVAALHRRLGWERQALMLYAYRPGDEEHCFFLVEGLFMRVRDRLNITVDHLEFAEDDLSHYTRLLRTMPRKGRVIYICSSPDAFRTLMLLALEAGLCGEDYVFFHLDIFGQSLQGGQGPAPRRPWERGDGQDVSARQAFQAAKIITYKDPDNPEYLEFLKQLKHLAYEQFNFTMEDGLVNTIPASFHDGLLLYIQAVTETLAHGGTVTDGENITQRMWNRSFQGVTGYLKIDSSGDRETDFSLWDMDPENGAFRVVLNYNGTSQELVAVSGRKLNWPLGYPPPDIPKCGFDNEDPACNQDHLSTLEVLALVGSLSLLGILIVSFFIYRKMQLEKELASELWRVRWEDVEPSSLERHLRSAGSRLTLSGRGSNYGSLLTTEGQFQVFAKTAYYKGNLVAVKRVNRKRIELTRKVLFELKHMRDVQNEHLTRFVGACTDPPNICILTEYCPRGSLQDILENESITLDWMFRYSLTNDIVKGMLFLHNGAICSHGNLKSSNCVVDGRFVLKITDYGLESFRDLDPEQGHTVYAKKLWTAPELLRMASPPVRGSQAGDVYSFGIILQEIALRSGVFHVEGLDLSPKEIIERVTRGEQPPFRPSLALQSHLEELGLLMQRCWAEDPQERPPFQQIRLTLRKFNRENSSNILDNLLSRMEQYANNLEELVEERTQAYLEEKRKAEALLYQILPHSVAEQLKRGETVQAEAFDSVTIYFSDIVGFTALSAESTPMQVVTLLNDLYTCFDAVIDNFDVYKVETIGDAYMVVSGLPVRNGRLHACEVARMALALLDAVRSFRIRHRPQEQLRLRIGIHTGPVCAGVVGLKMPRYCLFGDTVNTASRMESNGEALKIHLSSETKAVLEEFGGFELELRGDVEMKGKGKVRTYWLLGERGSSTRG

For the compound `C=CCN=C1NC(c2cccc(C(F)(F)F)c2)C(C(=O)OC)=C(C)N1Cc1ccccc1` (stereo not drawn), the Potency result was “inactive”. As for `c1ccc(-c2nc(-c3cccs3)c(NC3CCCCC3)o2)cc1`, the Potency entry was “inactive”.

Regarding `CC(C)(C)Nc1oc(-c2ccccc2)nc1-c1cccc2ccccc12`, the Potency entry is “inactive”.
